Our source for the growth values is PubChem BioAssay (NCI).

Test systems include EKVX NSCLC; SN12C renal; UO-31 renal; TK-10 renal; ACHN renal; CAKI-1 renal; A498 renal; CCRF-CEM leukemia; MOLT-4 leukemia; SR leukemia; RPMI-8226 leukemia; OVCAR-8 ovarian; OVCAR-5 ovarian; OVCAR-4 ovarian; SK-OV-3 ovarian; IGROV1 ovarian; OVCAR-3 ovarian; HS 578T breast; NCI/ADR-RES ovarian; T-47D breast.
Common to all, as to test: NCI-60 one-dose screen, 48 h (100 = growth as untreated, 0 = no growth, -100 = all killed)
Holding throughout (conditions): 10 µM unless noted

About 83,000 compounds went through this panel and 20% of them were active in at least one assay; those are over-represented in the sample as a whole.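 Testing used 96-well plates and a 48-hour single-concentration exposure. Example: -40 means 40% of the starting cells died.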 A number with no mark means an inactive call. The source made the active and inactive calls. The calls were made as follows: active = growth percent below 10; inactive = the rest.

`CC(C)(C)Nc1nc2c(OCCc3ccccc3)cccn2c1-c1cccc(F)c1`: the growth was 5.55% (active) in the test with EKVX NSCLC; 6.27% (active) in the test on SN12C renal; -11% (active) in the test on UO-31 renal; -6.22% (active) with TK-10 renal; 5.29% (active) with ACHN renal; -11.5% (active) in the test on CAKI-1 renal. The growth in the test with A498 renal is -18.9% (active); with CCRF-CEM leukemia, 3.62% (active); in the test with MOLT-4 leukemia, -0.489% (active); in the test with SR leukemia, -0.873% (active); with RPMI-8226 leukemia, -22.6% (active); in the test on OVCAR-8 ovarian, 10.2%. For the same molecule, the growth was 14.2% in the test with OVCAR-5 ovarian; 19.2% in the test on OVCAR-4 ovarian; -17% (active) in the test on SK-OV-3 ovarian; 10.1% in the test on IGROV1 ovarian; -0.703% (active) with OVCAR-3 ovarian; -4.86% (active) in the test with HS 578T breast. The growth is 3.69% (active) in the test on NCI/ADR-RES ovarian and 5.21% (active) in the test on T-47D breast.

As to `C[C@@H]1CN(c2ccc3ncc(C#Cc4cncc(C(=O)Nc5ccc(CN6CCN(C)CC6)c(C(F)(F)F)c5)c4)n3n2)C[C@H](C)O1`, the growth in the test with EKVX NSCLC was -18.9% (active); with SN12C renal, -26.7% (active); in the test on UO-31 renal, -87.9% (active); with TK-10 renal, -91.1% (active); with ACHN renal, -94% (active); in the test with CAKI-1 renal, -94.1% (active). For the same molecule, the growth in the test with A498 renal is -90.4% (active); with CCRF-CEM leukemia it was 3.83% (active); in the test with MOLT-4 leukemia, 1.65% (active); with SR leukemia, -24.3% (active); with RPMI-8226 leukemia, -2.52% (active); with OVCAR-8 ovarian, 0.405% (active). The growth in the test on OVCAR-5 ovarian is -35.4% (active); in the test on OVCAR-4 ovarian it was -10.1% (active); in the test on SK-OV-3 ovarian, -76.5% (active); in the test with IGROV1 ovarian, -5.72% (active); with OVCAR-3 ovarian it was -48.3% (active); with HS 578T breast it was -37% (active). For the same molecule, the values for the growth with NCI/ADR-RES ovarian and in the test on T-47D breast were -8.65% (active) and 15%, respectively.

Regarding `CCN1CCN(/C(=N\c2sc(-c3ccccc3)nc2-c2ccccc2)c2ccccc2)CC1`, the growth in the test with EKVX NSCLC is 78.8%; with SN12C renal it was 76.2%; in the test on UO-31 renal it was 64.5%; in the test with TK-10 renal it was 94.1%; with ACHN renal it was 88.8%; in the test with CAKI-1 renal, 65.3%. Further, the growth was 113% with A498 renal; 68.1% in the test on CCRF-CEM leukemia; 60.7% in the test with MOLT-4 leukemia; 52.8% in the test with SR leukemia; 57.7% with RPMI-8226 leukemia; 97.1% with OVCAR-8 ovarian. For the same molecule, the growth is 91.8% with OVCAR-5 ovarian; 31.8% with OVCAR-4 ovarian; 99.5% in the test on SK-OV-3 ovarian; 92.9% with IGROV1 ovarian; 87.2% with OVCAR-3 ovarian; 92.2% in the test with HS 578T breast. Besides, the values for the growth in the test on NCI/ADR-RES ovarian and in the test with T-47D breast were 82.1% and 63.7%, respectively.

As for `Cc1[nH]nc2ncc(C#Cc3cncc(C(=O)Nc4ccc(CN5CCN(C)CC5)c(C(F)(F)F)c4)c3)cc12`, the growth with EKVX NSCLC was 54.9%; in the test on SN12C renal, 7.71% (active); in the test with UO-31 renal, -6.87% (active); with TK-10 renal it was 27.8%; in the test on ACHN renal it was 4.36% (active); in the test on CAKI-1 renal it was -27.9% (active). Moreover, the growth in the test on A498 renal is -17.7% (active); in the test with CCRF-CEM leukemia, 20.9%; with MOLT-4 leukemia, 20.4%; in the test with SR leukemia, 19.6%; in the test with RPMI-8226 leukemia it was 29.9%; in the test on OVCAR-8 ovarian, 37.8%. The growth in the test on OVCAR-5 ovarian is 20.5%; in the test with OVCAR-4 ovarian, 50.7%; in the test with SK-OV-3 ovarian, 0.879% (active); in the test with IGROV1 ovarian, 1.84% (active); in the test with OVCAR-3 ovarian it was 37.8%; in the test on HS 578T breast, 9.15% (active). The figures for the growth in the test on NCI/ADR-RES ovarian and with T-47D breast were 78% and 32.6%, respectively.

For `Cc1ccc(/C=C/c2nn3c(-c4ccco4)nnc3s2)cc1C`, the growth in the test with EKVX NSCLC is 82.8%; in the test with SN12C renal, 90.8%; with UO-31 renal it was 80.8%; in the test on TK-10 renal, 116%; in the test on ACHN renal it was 102%; in the test on CAKI-1 renal it was 90.8%. In addition, the growth with A498 renal is 87%; with CCRF-CEM leukemia it was 104%; in the test with MOLT-4 leukemia it was 97.8%; in the test on SR leukemia, 90.1%; with RPMI-8226 leukemia it was 109%; in the test with OVCAR-8 ovarian it was 88.7%. The growth in the test on OVCAR-5 ovarian is 107%; with OVCAR-4 ovarian it was 101%; in the test on SK-OV-3 ovarian, 116%; in the test on IGROV1 ovarian it was 97.5%; in the test on OVCAR-3 ovarian, 114%; with HS 578T breast it was 102%. Besides, the growth was 108% in the test with NCI/ADR-RES ovarian and 102% with T-47D breast.

In the case of `O=C(CSc1nc2sc3c(c2c(=O)n1-c1ccc(Cl)cc1)CCCC3)NNC(=O)Nc1ccc(Cl)c(C(F)(F)F)c1`, the growth was 41% in the test on EKVX NSCLC; 32.3% with SN12C renal; 30.4% in the test on UO-31 renal; 38.3% with TK-10 renal; 13.3% with ACHN renal; 34.6% with CAKI-1 renal. Further, the growth is -15.5% (active) in the test on A498 renal; 13.5% with CCRF-CEM leukemia; 6.67% (active) in the test with MOLT-4 leukemia; 8.77% (active) in the test on SR leukemia; 0.887% (active) in the test with RPMI-8226 leukemia; 27.2% in the test with OVCAR-8 ovarian. Besides, the growth is 49.4% with OVCAR-5 ovarian; 16% in the test with OVCAR-4 ovarian; 74.9% in the test on SK-OV-3 ovarian; 29.7% with IGROV1 ovarian; 4.44% (active) in the test with OVCAR-3 ovarian; 69.4% in the test with HS 578T breast. In addition, the growth is 61% in the test with NCI/ADR-RES ovarian and -34.2% (active) in the test on T-47D breast.

Regarding `COc1ccc(-c2nc3ccc(-c4nnc(SCC(=O)Nc5ccc(C(=O)/C=C/c6ccccc6)cc5)o4)cc3[nH]2)cc1OC`, the growth was 104% with EKVX NSCLC; 94.8% with SN12C renal; 88.5% in the test with UO-31 renal; 133% with TK-10 renal; 96.3% in the test with ACHN renal; 97% in the test with CAKI-1 renal. In addition, the growth in the test with A498 renal is 112%; in the test with CCRF-CEM leukemia it was 88.4%; with MOLT-4 leukemia, 80.5%; in the test on SR leukemia it was 83.6%; in the test on RPMI-8226 leukemia it was 64%; in the test with OVCAR-8 ovarian it was 104%. Also, the growth is 99.4% in the test on OVCAR-5 ovarian; 109% in the test with OVCAR-4 ovarian; 117% with SK-OV-3 ovarian; 96.4% in the test with IGROV1 ovarian; 114% in the test on OVCAR-3 ovarian; 96.1% with HS 578T breast. Also, the growth is 110% in the test on NCI/ADR-RES ovarian and 86.9% in the test with T-47D breast.

As to `O=[N+]([O-])c1ccc(O)c2ncccc12`, the growth in the test on EKVX NSCLC was 26.2%; with SN12C renal, 42.1%; with UO-31 renal it was 31.4%; in the test on TK-10 renal, 55.6%; with ACHN renal, 23.7%; with CAKI-1 renal, 30.5%. The growth with A498 renal was 55.7%; in the test on CCRF-CEM leukemia, 17.7%; in the test on MOLT-4 leukemia, 19.9%; in the test on SR leukemia it was 14.6%; with RPMI-8226 leukemia, 22.1%; in the test with OVCAR-8 ovarian, 16.9%. In addition, the growth with OVCAR-5 ovarian was 40.1%; in the test with OVCAR-4 ovarian, 40.8%; in the test with SK-OV-3 ovarian, 58.7%; in the test with IGROV1 ovarian, 23.6%; in the test with OVCAR-3 ovarian, 11.4%; with HS 578T breast, 47.3%. In addition, the growth was 15.5% in the test on NCI/ADR-RES ovarian and 25.9% in the test with T-47D breast.
